What all share (assay): NCI-60 one-dose screen, 48 h (100 = growth as untreated, 0 = no growth, -100 = all killed)
Conditions in all cases: 10 µM unless noted

Experiment [1] relates to SK-MEL-2 melanoma.
The subject of experiment [2] is EKVX NSCLC.
The subject of experiment [3] is SN12C renal.
The test system of experiment [4] is UO-31 renal.
The subject of experiment [5] is TK-10 renal.
Experiment [6] relates to ACHN renal.
In experiment [7] the test system is CAKI-1 renal.
For experiment [8], the system named is A498 renal.
For experiment [9], the system named is CCRF-CEM leukemia.
The subject of experiment [10] is MOLT-4 leukemia.
In experiment [11] the test system is SR leukemia.
Experiment [12] concerns RPMI-8226 leukemia.
The test system of experiment [13] is OVCAR-8 ovarian.
Experiment [14] concerns OVCAR-5 ovarian.
Experiment [15] concerns OVCAR-4 ovarian.
In experiment [16] the test system is SK-OV-3 ovarian.
In experiment [17] the test system is OVCAR-3 ovarian.
Experiment [18] has as its system HS 578T breast.
Experiment [19] concerns NCI/ADR-RES ovarian.
The test system of experiment [20] is IGROV1 ovarian.

The structures appear in SMILES notation. This is part of a sample that, as a whole, favours compounds with a hit. Of some 83,000 tested, about 20% had one in any assay.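 Single-dose data. Exposure time 48 hours. Values below 10 considered active.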 Values without a mark were called inactive. The source made the active and inactive calls.

`N#CC1=C(c2cccs2)Nc2c(c(-c3ccccc3)nn2-c2ccccc2)C12C(=O)Nc1ccc(Cl)cc12` (stereo not drawn): the growth in experiment [1] is 22.8%; in experiment [2], 13.3%; in [3], 33.8%; in [4], 12.7%; in experiment [5], 31.5%; in experiment [6], 12.6%. Besides, the growth is 23.3% in experiment [7]; 88.8% in [8]; 13.7% in [9]; 19.3% in [10]; 12.6% in experiment [11]; 13.3% in experiment [12]. Moreover, the growth is 28% in experiment [13]; 5.03% (active) in [14]; 27.2% in experiment [15]; 59% in experiment [16]; 23.1% in [17]; 8.15% (active) in experiment [18]. In [19], the growth is 33%.
`O=C(c1ccc(O)cc1)C1[C@H](c2ccc(Cl)cc2)[C@@H](c2ccccc2)NC12C(=O)Nc1ccc(Br)cc12` (stereo partly drawn): the growth in experiment [1] is -76.1% (active); in experiment [2], -5.33% (active); in experiment [3], -92.6% (active); in [4], -25.7% (active); in [5], 1.72% (active); in experiment [6], 0.788% (active). In addition, the growth in [7] is 3.93% (active); in experiment [8], -15.5% (active); in experiment [9], -11.1% (active); in experiment [10], -34.2% (active); in [11] it was -52.7% (active); in experiment [12] it was 3.14% (active). Moreover, the growth in experiment [13] was 5.82% (active); in experiment [14], -19.4% (active); in [15] it was -8.82% (active); in [16], 22%; in experiment [20] it was -40.4% (active); in [18] it was -5.94% (active). Also, the growth in experiment [19] was -37.2% (active).
With `CCCCC[C@@H]1C/C=C(\C)[C@@H](O)C(C)(C)C(=O)[C@@H](C)/C=C(\C)[C@@H]2C[C@H](O)C[C@](O)(CC(=O)O1)O2`, the growth in experiment [1] is 9.84% (active); in [2], 21.4%; in experiment [3], 76.8%; in experiment [4] it was 20.4%; in experiment [5], 55.1%; in experiment [6], 19.7%. Besides, the growth was 47.1% in [7]; 30% in experiment [8]; 28.9% in experiment [9]; 18.2% in experiment [10]; 17.1% in [11]; 8.23% (active) in experiment [12]. Further, the growth is 42.3% in [13]; 78% in [14]; 27.7% in experiment [15]; 78.6% in experiment [16]; 58.5% in experiment [20]; 35.6% in [17]. For the same compound, the values for the growth in [18] and in experiment [19] were 47.7% and 19.7%, respectively.
With `Cc1cc(=O)oc2cc(OCC(O)CNN3C(=O)c4cccc5c(N6CCN(C)CC6)ccc(c45)C3=O)ccc12` (stereo not drawn), the growth in experiment [1] is 92.2%; in experiment [2] it was 97.3%; in experiment [3] it was 88.9%; in experiment [4], 83.8%; in experiment [5], 138%; in experiment [6], 91.2%. The growth in [7] was 96.2%; in [8], 122%; in experiment [9], 96.7%; in experiment [10], 90.4%; in experiment [11], 81.1%; in experiment [12] it was 97.4%. In addition, the growth in experiment [13] is 91.4%; in experiment [14], 112%; in experiment [15], 99.1%; in experiment [16], 116%; in [20] it was 109%; in [18], 87.4%. For the same compound, the growth in experiment [19] was 89.4%.
Turning to `CC[C@]12C=CCN3CC[C@@]4(c5ccc(OC)cc5N(C)[C@H]4[C@@](O)(C(=O)OC)[C@@H]1OC(=O)CCCC[P+](c1ccc(F)cc1)(c1ccc(F)cc1)c1ccc(F)cc1)[C@@H]32`, the growth was -54% (active) in [1]; 53% in experiment [2]; 10.6% in experiment [3]; 85.9% in experiment [4]; 70.2% in experiment [5]; 103% in [6]. The growth in experiment [7] is 73.2%; in experiment [8], 99.2%; in [9], 19.9%; in experiment [10], 29.1%; in experiment [11], 28.8%; in experiment [12], 4.14% (active). Besides, the growth in experiment [13] is 20%; in experiment [14] it was 49.7%; in [15] it was 33.1%; in experiment [16] it was 41.4%; in [20], -42.8% (active); in experiment [18], -2.23% (active). In experiment [19], the growth is 105%.
On to `Nc1nnc(-c2cncc(Br)c2)c(-c2c[nH]c3ccc(Br)cc23)n1`, for which the growth is 55.4% in experiment [1]; 65.7% in experiment [2]; 57.6% in [3]; 34.8% in [4]; 97.7% in [5]; 56.5% in [6]. Further, the growth in experiment [7] is 46%; in [8], 92.7%; in experiment [9], 44.1%; in experiment [10], 33%; in experiment [11], 54.3%; in experiment [12], 38.4%. Besides, the growth in experiment [13] was 60%; in [14], 83%; in experiment [15] it was 42.9%; in experiment [16], 98.7%; in experiment [20], 52.3%; in [17], 69.9%. The growth in experiment [18] is 55.3%; in experiment [19], 23.9%.
`O=C(OCCOCCO)N(c1cccc(Br)c1)c1nc(SCCN2CCOCC2)nc2c1cnn2CC(Cl)c1ccc(Br)cc1` (stereo not drawn): the growth is -60.3% (active) in experiment [1]; 26.6% in experiment [2]; 20.3% in experiment [3]; -3.09% (active) in [4]; 40.5% in experiment [5]; 2.9% (active) in [6]. Besides, the growth in experiment [7] was 27.8%; in experiment [8] it was 45.5%; in experiment [9], -18.4% (active); in experiment [10], -24.3% (active); in experiment [11], -27.8% (active); in experiment [12], -25.7% (active). Besides, the growth in [13] is 19.6%; in [14] it was 34.7%; in experiment [15], 23.5%; in experiment [16] it was 25.3%; in experiment [20], 31.8%; in [18] it was -2.13% (active). Also, the growth in experiment [19] is 12.3%.
Regarding `O=C(Nc1ccc(-c2ccc3c(c2)NC(=O)/C3=C\c2ccc[nH]2)cc1)Nc1ccc(Cl)c(C(F)(F)F)c1`, the growth is 34.2% in experiment [1]; 25.3% in [2]; 19.4% in [3]; 36.1% in experiment [4]; 42.1% in [5]; 37.3% in experiment [6]. For the same compound, the growth in [7] was 39.3%; in [8] it was 39.2%; in [9], 27.4%; in experiment [10] it was 9.33% (active); in experiment [11] it was 6.31% (active); in [12], 30.3%. Moreover, the growth in [13] was 50.5%; in experiment [14] it was 51.2%; in experiment [15] it was 28.9%; in experiment [16], 68.3%; in experiment [17], 29.1%; in experiment [18], 39%.

The values are drawn from PubChem BioAssay (NCI).
